The whole screen tested about 310,000 compounds, of which about 14,000 (4.5%) showed an effect of 50% or more. The effect is printed as a negative number. Shown is part of a subset that was picked to be rich in strong results.
target: human ether-à-go-go-related gene (hERG) potassium channel (human, UniProt Q12809); test: primary screen, population patch clamp on CHO cells stably expressing hERG; higher = less effect of the substance
Protocol: Briefly, Chinese hamster ovary (CHO) cells stably expressing the hERG channel were dislodged from tissue culture flasks and dispensed into PPC plates. […] During the recording, background leak currents were estimated by a 100 ms step to -80 mV from an initial holding potential of -70 mV and subtracted from the subsequent current measurement. The campaign was conducted in two phases using slight differences in recording protocol. In the first phase, the initial voltage pulse used a 100 ms step to -30 mV from a holding potential of -70 mV, a 2 s conditioning step to +25 mV, and a 2 s test step to -30 mV. During the second phase of the screen, the potential during the conditioning step was raised to +45 mV. In both phases of the campaign, a secondary voltage pulse was applied using the same parameters as the second phase initial pulse. The initial and secondary pulses were applied in the absence of compound, and upon application of 1 μM and 10 μM test concentrations. […]
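Also: peak tail current of the secondary pulse compared with the same well before compound.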

human ether-à-go-go-related gene (hERG) potassium channel, sequence (Q12809 whole entry, looked up): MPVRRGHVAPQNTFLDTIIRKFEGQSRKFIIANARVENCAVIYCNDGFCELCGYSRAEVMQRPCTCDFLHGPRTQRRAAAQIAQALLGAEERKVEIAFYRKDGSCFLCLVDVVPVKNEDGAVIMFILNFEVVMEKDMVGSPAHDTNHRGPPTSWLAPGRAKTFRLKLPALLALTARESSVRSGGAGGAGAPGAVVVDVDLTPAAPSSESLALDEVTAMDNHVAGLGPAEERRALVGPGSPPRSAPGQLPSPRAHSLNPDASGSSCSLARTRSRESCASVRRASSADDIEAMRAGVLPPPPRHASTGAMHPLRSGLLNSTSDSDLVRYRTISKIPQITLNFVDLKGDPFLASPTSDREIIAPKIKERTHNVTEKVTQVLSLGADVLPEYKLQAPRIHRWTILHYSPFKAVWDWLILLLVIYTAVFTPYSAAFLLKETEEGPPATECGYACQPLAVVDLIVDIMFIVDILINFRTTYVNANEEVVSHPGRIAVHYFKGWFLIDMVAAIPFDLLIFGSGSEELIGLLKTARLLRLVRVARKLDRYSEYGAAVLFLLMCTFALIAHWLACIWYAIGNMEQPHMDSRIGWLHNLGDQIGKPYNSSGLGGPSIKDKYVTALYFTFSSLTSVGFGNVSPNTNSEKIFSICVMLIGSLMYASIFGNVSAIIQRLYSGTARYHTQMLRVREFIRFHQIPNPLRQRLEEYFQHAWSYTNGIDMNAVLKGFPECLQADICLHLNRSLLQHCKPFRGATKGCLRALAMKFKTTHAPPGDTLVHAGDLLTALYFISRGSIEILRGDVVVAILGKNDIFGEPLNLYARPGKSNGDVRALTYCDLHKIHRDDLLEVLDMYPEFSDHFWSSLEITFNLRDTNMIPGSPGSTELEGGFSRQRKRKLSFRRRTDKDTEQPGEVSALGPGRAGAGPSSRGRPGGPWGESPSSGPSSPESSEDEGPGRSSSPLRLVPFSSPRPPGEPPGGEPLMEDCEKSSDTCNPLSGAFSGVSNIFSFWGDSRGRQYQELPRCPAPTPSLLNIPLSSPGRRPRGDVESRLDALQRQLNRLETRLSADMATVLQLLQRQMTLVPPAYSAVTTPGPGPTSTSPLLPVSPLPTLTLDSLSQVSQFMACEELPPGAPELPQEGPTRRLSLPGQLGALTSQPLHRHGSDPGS

SMILES | hERG current change (%, negative = inhibition) at 10uM [%]
COc1cccc2c(N/N=C/c3ccc(O)c(O)c3)cc(C)nc12 | 18.9
O=C(O)c1ccc(N=Cc2c(O)[nH]c(=O)[nH]c2=O)cc1 | 8.59
CCOC(=O)c1c(S(=O)(=O)NCC(C)c2ccccc2)c(C)n(C)c1C (stereo not shown) | -17.8
O=C(Nc1ccc(N2CCOCC2)c(Cl)c1)c1ccccc1F | 3.56
Cc1ccc2c(Cl)cc(Cl)c(OCC(=O)NCCc3ccccn3)c2n1 | -42.7
CC(C)(C)OC(=O)N[C@@H](Cc1c[nH]c2ccccc12)c1nnc(SCC(N)=O)o1 | -3.96
CCOC(=O)C(NC(=O)Cc1ccccc1)(Nc1cc(C)on1)C(F)(F)F (stereo not shown) | 3.97
CCOc1ccc(OCCN(C)Cc2ccccc2)cc1.O=C(O)C(=O)O | -45.8
CCCCCCC1CC(/C(C)=N\NC(N)=O)OC1=O (stereo not shown) | -53
Cc1cc(C)n(-c2c(F)c(F)c(COC(=O)c3ccccc3)c(F)c2F)n1 | 5.11
COc1ccc(OC)c(Nc2c3c(nc4ccccc24)CCC3)c1 | -67.8
Cc1ccc(NC(=O)Cn2c(=O)n(Cc3ccco3)c(=N)c3c4c(sc32)COC(C)(C)C4)cc1 | -7.76
c1ccc(OCCN2CCN(Cc3nc(-c4ccc5c(c4)OCO5)no3)CC2)cc1 | -51.5
COc1ccc(C(CCN(Cc2ccc(OC)c(OC)c2)C(C)=O)c2ccccc2)cc1 (stereo not shown) | -33.9
COc1ccc(C(=O)Nc2ccc(S(=O)(=O)N3CCCCC3C)cc2)c(OC)c1OC (stereo not shown) | -6.46
CC(=O)c1ccc(OCC(O)CN2CCN(Cc3ccc4c(c3)OCO4)CC2)cc1.Cl (stereo not shown) | -49.8
c1ccc(-c2csc3nnc(SCc4ccc5c(c4)OCO5)n23)cc1 | -71.4
Cc1ccc(NC(=S)NCCN2CCOCC2)cc1C | -5.31
Cn1c(=O)[nH]c(=O)c2c1nc(N1CCCCC1)n2CCSc1nc2ccccc2o1 | 11.1
N#CCC(=O)N/N=C/c1ccc(N2N=C(c3ccccc3)CC2c2ccccc2)cc1 (stereo not shown) | 25
CCOc1ccc(CCNC(=O)C2CCCN(c3ncnc4c3nc3n4CCCCC3)C2)cc1 (stereo not shown) | -58.6
Cc1ccc(OCC(=O)N2CCN(S(=O)(=O)c3ccc(Cl)cc3)CC2)c([N+](=O)[O-])n1 | -48.8
Cc1ccc(-c2nn(C)c(=O)c3ccccc23)cc1S(=O)(=O)NCCN1CCOCC1 | -2.69

SMILES | hERG current change (%, negative = inhibition) at 10uM [%]
O=C(NNC(=O)C1CCN(c2ncccn2)CC1)c1ccc(Cl)cc1 | 0.113
CCC(OC(=O)c1nsc(Cl)c1Cl)C(=O)NCCc1ccccc1 (stereo not shown) | 16
COc1cccc(OC)c1CN1CCCC(C(=O)c2ccccc2SC)C1 (stereo not shown) | -72.6
Fc1ccc(C(CCNCc2cccs2)c2ccco2)cc1 (stereo not shown) | -66.8
COCCn1c(SCC(=O)N2CCCCC2)nc2cccnc21 | -1.5
N=c1c(C(=O)NCCN2CCOCC2)cc2c(=O)n3ccccc3nc2n1CCCN1CCOCC1 | -4.43
OCCCn1c(CCNc2nc(-c3ccc(Cl)cc3)cs2)nc2cc(C(F)(F)F)ccc21 | -0.705
COc1ccc(/C=C/C(=O)NCC(=O)N2CCC(N(C)CCN3CCOCC3)CC2)cc1OC | 14.7
O=c1c2ccccc2nc(SCc2nc3ccccc3s2)n1CCCO | -4.88
C=CCn1cc(C(=O)c2cc(Br)ccc2O)cc(C#N)c1=O | -17.5
Cc1cccc(-n2cnc3c(c2=O)c2nc4ccccc4nc2n3Cc2ccco2)c1 | -63.7
CCN(CC(=O)NC(=O)NCc1ccccc1)Cc1ccccc1 | -20.6
CC1CCc2c(C(=O)NCc3ccco3)csc2C1 (stereo not shown) | -8.96
CC(=O)Nc1ccc(S(=O)(=O)N2CCN(c3nc(C)cc(C)n3)CC2)cc1 | 5.68
Cc1ccc2nc(N/N=C/c3ccco3)cc(C)c2c1 | -64.3
O=C(c1cc2sccc2n1Cc1ccccc1)N1CCCc2ccccc21 | 1.8
Cc1ccc(Cl)c(OCC(=O)Nc2ccccc2C(=O)NC2CC2)c1 | 3.5
O=C(c1ccccc1)c1cc([N+](=O)[O-])ccc1N1CCOCC1 | -30.7
CC(=O)N1CCN(C(=O)CCc2nc3sc4c(c3c(=O)[nH]2)CCCC4)CC1 | 5.61
COc1ccccc1CN1CCN(Cc2cc(OC)c(OC)cc2OC)CC1.O=C(O)C(=O)O | -11.2
COc1cccc(/C=C2\SC(=S)N(CC(=O)N(C)C3CCS(=O)(=O)C3)C2=O)c1 (stereo not shown) | 1.18
Cc1cc(C)c(OCCCCN(C)C)c(Br)c1.O=C(O)C(=O)O | -41.5
OCCCNc1nc(-c2ccc(Br)cc2)nnc1-c1ccc(Cl)cc1 | -52.3

From article PMC4336329 (PLoS ONE, 2015)
